Assay results reported in PubChem BioAssay (NCATS).

Assay: qHTS profiling for inhibitors of Plasmodium falciparum (HB3) proliferation (AID 743324);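 further: 100% = DMSO vehicle wells and 0% = artemisinin-treated control wells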
Conditions: Plasmodium falciparum HB3 blood-stage proliferation; at 28.7 µM (top of the series) unless noted
In short: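 SYBR Green fluorescence (485 ex/535 em) of lysed cultures, incubated overnight at room temperature in the dark, quantifies parasite DNA. Infected erythrocytes at 0.3% parasitemia and 2.5% hematocrit were exposed 72 h; values normalized to DMSO and 0.29 uM artemisinin controls.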

SMILES | remaining proliferation (% of control), lower = more inhibition
O=C1NC(=O)C(c2cnc3ccccn23)=C1c1cn2c3c(cccc13)CN(C(=O)N1CCOCC1)CC2 | 10.8%
CC(=O)NCCC(=O)N[C@@H](CCC(N)=O)C(=O)N[C@@H](CO)C(=O)N[C@@H](CCC(N)=O)C(=O)N[C@@H](CCC(N)=O)C(=O)N[C@H](C(=O)N[C@@H](Cc1ccccc1)C(=O)N[C@]1(C)CCCCCCC=CCCC[C@@](C)(C(=O)N[C@@H](CCC(N)=O)C(=O)N[C@@H](CC(N)=O)C(N)=O)NC(=O)[C@H](CC(C)C)NC(=O)[C@H](CC(C)C)NC(=O)[C@@H](CCCNC(=N)N)NC(=O)[C@H](Cc2c[nH]c3ccccc23)NC(=O)[C@H](CC(C)C)NC(=O)[C@H](CC(N)=O)NC1=O)[C@H](C)O | 66.8%
CCCCc1ccc(NS(=O)(=O)c2ccc(C)c(C(=O)N3CCN(c4cccc(C)c4C)CC3)c2)cc1 | 92.7%
CC(C)Oc1cc(Nc2nc(N[C@@H](C)c3ccc(F)cn3)ncc2Cl)[nH]n1 | 3.28%
C=C[C@@H]1CN2CCC1C[C@@H]2C(O)c1ccnc2ccc(OC)cc12 (some centres not stated) | 2.91%

Assay: qHTS profiling of the MIPE4 collection as inhibitors of Plasmodium falciparum (3D7) proliferation (AID 743344);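 further: scaled between DMSO vehicle wells and 0.29 µM artemisinin as full inhibition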
Conditions: P. falciparum 3D7 in erythrocytes, SYBR Green DNA fluorescence, 72 h; at 28.5 µM (top of the series) unless noted
In short: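 Parasite DNA was quantified by SYBR Green I fluorescence (ex 485, em 535 nm) after overnight lysis in saponin/Triton buffer at room temperature. Cultures at 0.3% parasitemia and 2.5% hematocrit were first exposed to compound for 72 h at 37 C; signals were normalised to artemisinin (0.29 uM) and vehicle wells.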

SMILES | parasite growth, % of DMSO control
Cc1cnc(CNC(=O)c2c(=O)c3ccc(N4CCCN(C)CC4)nc3n3c2sc2ccccc23)cn1 | 6.1% [at 9.64 µM]
CCC[C@H](N[C@@H](C)C(=O)N1[C@@H]2CCCC[C@H]2C[C@H]1C(=O)O)C(=O)OCC | 69%
CCn1c(-c2nonc2N)nc2cncc(CNC3CCNCC3)c21 | 45.1%
Cn1c(=O)c(-c2c(Cl)cccc2Cl)cc2cnc(Nc3cccc(C(=O)O)c3)nc21 | 12.8%
O=C1NC(=O)C(c2cnc3ccccn23)=C1c1cn2c3c(cccc13)CN(C(=O)N1CCOCC1)CC2 | 22.1%
Cc1c(-c2cccc3c(CCCOc4cccc5ccccc45)c(C(=O)O)n(Cc4cccnc4)c23)c(COc2ccc(N3CCN([S+](=O)([O-])N(C)C)CC3)cc2)nn1C | 5.78%
O=C(Nc1cccc(C(F)(F)F)c1)Nc1cc(S(=O)(=O)NC2CC2)ccc1-c1ccsc1 | 52.8%
CC(=O)NCCC(=O)N[C@@H](CCC(N)=O)C(=O)N[C@@H](CO)C(=O)N[C@@H](CCC(N)=O)C(=O)N[C@@H](CCC(N)=O)C(=O)N[C@H](C(=O)N[C@@H](Cc1ccccc1)C(=O)N[C@]1(C)CCCCCCC=CCCC[C@@](C)(C(=O)N[C@@H](CCC(N)=O)C(=O)N[C@@H](CC(N)=O)C(N)=O)NC(=O)[C@H](CC(C)C)NC(=O)[C@H](CC(C)C)NC(=O)[C@@H](CCCNC(=N)N)NC(=O)[C@H](Cc2c[nH]c3ccccc23)NC(=O)[C@H](CC(C)C)NC(=O)[C@H](CC(N)=O)NC1=O)[C@H](C)O | 86.3%
C=C1c2cccc(O)c2C(O)=C2C(=O)[C@@]3(O)C(O)=C(C(N)=O)C(=O)[C@@H](N(C)C)[C@@H]3[C@@H](O)[C@H]12 | 23.7%
C[C@@]1(c2cc(-c3cncnc3)c(F)cc2F)CCSC(N)=N1 | 28.5%
Cc1cc(CS(=O)(=O)c2ccccc2)cc(OCc2ccc(CN3CCC[C@H]3CO)cc2)c1 | 33.1%
O=C1Nc2ccc(I)cc2C1=Cc1cc(Br)c(O)c(Br)c1 | 20.7%
CCc1cccc(CC)c1NC(=O)N1Cc2[nH]nc(NC(=O)c3ccc(N4CCN(C)CC4)cc3)c2C1 | 19%
Nc1[nH]nc2nnc(-c3c(-c4ccccc4)nn4ccccc34)cc12 | 25%
Cc1nc(NC(=O)N2CCC[C@@H]2C(N)=O)sc1-c1csc(C(C)(C)C)n1 | 16.4%
CCCCc1ccc(NS(=O)(=O)c2ccc(C)c(C(=O)N3CCN(c4cccc(C)c4C)CC3)c2)cc1 | 232%
CCNC(=O)c1noc(-c2cc(C(C)C)c(O)cc2O)c1-c1ccc(CN2CCOCC2)cc1 | 5.56%
N#CC1(c2cccc(C(=O)Nc3cc(Oc4ccc5nc(NC(=O)C6CC6)sc5n4)ccc3F)c2Cl)CC1 | 14.7%
CC1C(=O)OC2C(O)C34C5CC(C(C)(C)C)C36C(OC(=O)C6O)OC4(C(=O)O5)C12O (configuration not stated) | 93.4%
COc1ccc(-c2cc(=O)c3c(O)cc(O[C@@H]4O[C@H](CO[C@@H]5O[C@@H](C)[C@H](O)[C@@H](O)[C@@H]5O)[C@@H](O)[C@H](O)[C@@H]4O)cc3o2)cc1O | 30.1%
CCCCC(C)(C)[C@H](O)C=C[C@H]1[C@H](O)CC(=O)[C@H]1CC=CCCCC(=O)O | 76.7%
CC1(COc2ccc3c(c2)ncn3-c2ccc3cccc(N4CCC(N)CC4)c3n2)COC1 | 5.45%
